From PubChem
BJeLR lethal: BJeLR cell viability loss; 0.17% of 300,000 active; BJeLR (HRASV12) viability, CellTiter-Glo ATP luminescence, 48 h; inhibition, % (concentration not given with the values); AID 1554; in the data active = inhibition above about 50%
RecA splice inh: Mtb RecA intein splicing inhibition | P9WHJ3 | cell-free RecA intein splicing, fluorescence | inhibition, % (concentration not given with the values) | 0.75% of 290,000 active | AID 2221; in the data active = inhibition above about 30%;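 note: 0% = vehicle wells and 100% = reference inhibitor control wells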
Target sequence (P9WHJ3 whole entry, looked up, canonical isoform): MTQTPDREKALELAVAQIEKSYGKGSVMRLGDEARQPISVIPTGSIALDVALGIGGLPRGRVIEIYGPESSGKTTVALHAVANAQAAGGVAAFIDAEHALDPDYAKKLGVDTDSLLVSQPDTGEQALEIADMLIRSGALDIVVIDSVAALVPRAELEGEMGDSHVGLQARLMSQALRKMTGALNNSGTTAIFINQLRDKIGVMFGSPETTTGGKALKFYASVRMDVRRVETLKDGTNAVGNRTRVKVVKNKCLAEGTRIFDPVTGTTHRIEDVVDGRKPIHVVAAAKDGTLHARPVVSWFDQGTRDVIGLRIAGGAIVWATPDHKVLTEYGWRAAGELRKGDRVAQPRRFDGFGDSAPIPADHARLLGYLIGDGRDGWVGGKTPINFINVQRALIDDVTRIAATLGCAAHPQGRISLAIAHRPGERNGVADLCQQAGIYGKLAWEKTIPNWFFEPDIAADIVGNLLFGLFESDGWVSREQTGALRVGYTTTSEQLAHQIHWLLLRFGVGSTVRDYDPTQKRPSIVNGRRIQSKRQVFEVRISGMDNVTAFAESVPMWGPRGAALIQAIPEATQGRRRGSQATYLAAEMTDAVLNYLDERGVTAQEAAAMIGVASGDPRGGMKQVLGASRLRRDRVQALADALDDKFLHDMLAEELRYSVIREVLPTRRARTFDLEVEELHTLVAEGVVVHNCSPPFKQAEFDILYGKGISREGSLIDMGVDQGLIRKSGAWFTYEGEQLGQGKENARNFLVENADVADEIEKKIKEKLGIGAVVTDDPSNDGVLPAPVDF
ugtP null kill: kills S. aureus RN4220 lacking UgtP. S. aureus RN4220 ugtP deletion, OD600 growth, 16 h. growth inhibition, % (no concentration beside the values). 0.54% of 330,000 active. AID 1259309; in the data active = growth inhibition above about 68%;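 note: plate controls were untreated wells for no effect and antibiotic for full effect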
CCHFV vOTU inh: blocks the CCHF virus ovarian tumor domain protease | 0.55% of 370,000 active | AID 651958 | inhibition, % at 11.5 µM | CCHFV vOTU protease, Pep-AMC fluorescence; in the data active = inhibition above about 30%; note: 0% = vehicle wells with enzyme and 100% = no enzyme wells
Mtb hypoxia rep: reduces hypoxia-regulated biosensor signal in M. tuberculosis | M. tuberculosis hypoxia-regulated fluorescent reporter, fluorescence | fluorescence inhibition, % (test concentration not listed) | 0.1% of 300,000 active | AID 1159583; in the data active = fluorescence inhibition mostly above about 23%, no sharp cut-off; inactive = mostly below about 17%
RN4220 kill: S. aureus RN4220 growth inhibition. 0.33% of 330,000 active. inhibition, % (test concentration not listed). OD600, 16 h; in the data active = inhibition above about 85%;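 note: plate controls were untreated cells for no effect and reference antibiotic for full effect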
An asterisk follows results filed as active; i = inactive; nt = no result given. An excerpt weighted towards active compounds, which were near 1.6% of everything screened.

SMILES	BJeLR lethal	RecA splice inh	ugtP null kill	CCHFV vOTU inh	Mtb hypoxia rep	RN4220 kill
Cc1c(NC(=S)NN=C/C=C/c2ccc([N+](=O)[O-])cc2)c(=O)n(-c2ccccc2)n1C	nt	nt	88*	nt	1	1
O=C(CC1CC=CCCC(=O)OCC(Cc2ccccc2)NC1=O)NC(CO)Cc1ccccc1 (configuration not stated)	nt	nt	1	nt	3	7
O=S(=O)(Nc1cccc(-c2nc3cccnc3s2)c1)c1ccc2c(c1)OCCO2	1	-2	93*	13	-4	8
Cc1csc(NN=Cc2cccnc2)n1	nt	nt	6	nt	0	8
NC(=O)c1ccc(C(=O)NN=C(Cc2ccccc2)c2ccccc2)cc1	nt	nt	6	nt	-2	0
CC(CN1CCCC1CN1C(N)=NCC1Cc1ccccc1)N1CC(Cc2ccccc2)N(CCCC2CCCC2)C1=N (configuration not stated)	nt	nt	100*	nt	nt	101*
O=C1CC(c2ccc(O)cc2)Oc2cc(O)cc(O)c21 (configuration not stated)	-6	1	-9	6	3	6
CC(=O)N1CCC2(CC1)C(C#N)=C(N)Oc1c2sc2nc(C)cc(C)c12	-18	3	-4	-4	7	1
O=C(CCl)Nc1ccc(N2CCCCCC2)cc1	-2	48*	4	3	15	13
COc1cccc(NC(=O)CN(C)C(=O)c2cc3c(s2)CCCC3)c1	nt	nt	-2	12	16	0
Cn1c(=O)c(C(=O)NNC(=O)c2cccc(Cl)c2)c(O)c2ccccc21	0	-3	100*	-16	-4	100*
CCCc1[nH]nc2c1C(C1CCCCC1)C(C#N)=C(N)O2 (configuration not stated)	2	-5	5	6	16	2
Oc1cnn(-c2ccccc2)c1	9	63*	-4	19	nt	1
CCN1C(=O)C2C(c3ccc(SC4CCCCC4)cc3)N3CCCC[C@@]3(C(=O)OC)C2C1=O (some centres not stated)	nt	nt	7	nt	2	6
Cc1ccc(C=Nn2c(-c3cccs3)n[nH]c2=S)cc1	nt	nt	-17	nt	nt	-3
COc1ccc(C=C2c3ccccc3C(=O)c3ccccc32)c(OC)c1	53*	nt	nt	1	nt	nt
CC(=NNC(=O)CCC1C(=O)NN=C1C)c1ccc([N+](=O)[O-])cc1 (configuration not stated)	nt	nt	9	nt	2	4
CC1CCC(=O)N(CC(C)CSc2ccccc2)CC1 (configuration not stated)	nt	nt	5	nt	9	7
CCC1Cc2cc(O)ccc2C2=C1c1ccc(O)cc1CC2CC (configuration not stated)	nt	nt	89	nt	6	98*
CCc1ccccc1NC(=O)C1CCCN1S(=O)(=O)c1ccc(-c2ccc(=O)[nH]n2)s1 (configuration not stated)	2	0	88*	10	0	96*
COc1ccc([C@H]2N[C@]3(CCCN(Cc4cccn4C)C3=O)[C@H]3C(=O)N(C)C(=O)[C@@H]23)cc1	nt	nt	nt	-10	nt	nt
Cn1c(SCC=Cc2ccccc2)nnc1-c1cnccn1	nt	nt	0	nt	8	5
CCOC(=O)c1cc2ccc3ccccc3c2oc1=O	-2	i	10	-373	7	1
O=[N+]([O-])c1ccc(C=NNc2cc(Cl)nc(-c3ccccc3)n2)cc1	nt	nt	4	nt	nt	1
C#CCOCCOCCOCCNc1nc(N2CCN(C(=O)Cn3cc(CCO)nn3)CC2)nc(N2CCN(C(=O)C(Cc3ccc(O)cc3)n3cc(CCO)nn3)CC2)n1 (configuration not stated)	nt	nt	7	nt	12	5
COc1ccc(-c2cc3nc(C)cc(N)n3n2)cc1	51*	nt	8	1	10	4
CCN(CC)c1ccc(N2C(=O)CSC2=S)cc1	6	24	33*	5	16	93
COc1cc(/C=N/Nc2ccc(C(=O)O)cc2)cc(OC)c1OC	-4	-4	nt	0	nt	nt
COc1ccc(-c2sc3ccccc3c2C#Cc2cncn2C)cc1	nt	nt	97*	4	nt	79
